The text below walks through data of PubChem BioAssay (NCI).

Compounds without any hit were thinned out: in the full panel of roughly 83,000, 20% have a hit.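 Percent growth is the endpoint: 0 to 100 indicates growth inhibition (40 means 60% inhibition), 0 means no net growth, and negative values indicate cell death.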 A number with no mark means an inactive call. Calls of active or inactive are those of the source. The calls were made as follows: active = growth percent below 10; inactive = the rest.

Assay in all cases: NCI-60 one-dose screen, 48 h (100 = growth as untreated, 0 = no growth, -100 = all killed)
In one experiment the test system is HT29 colon. The note with it: 10 µM unless noted.
For the next experiment, the system named is SNB-75 CNS. As to conditions: 10 µM unless noted.
The next experiment relates to SNB-19 CNS. As to conditions: 10 µM unless noted.
The test system of another experiment is U251 CNS. As to conditions: 10 µM unless noted.
In a further experiment the test system is PC-3 prostate. As to conditions: 10 µM unless noted.
The next experiment concerns SK-MEL-5 melanoma. The note with it: 10 µM unless noted.
The test system of a further experiment is UACC-62 melanoma. The note with it: 10 µM unless noted.
Another experiment relates to LOX IMVI melanoma. The note with it: 10 µM unless noted.
The test system of a further experiment is SK-MEL-28 melanoma. The note with it: 10 µM.
The next experiment concerns SK-MEL-2 melanoma. As to conditions: 10 µM unless noted.
For the next experiment, the system named is SN12C renal. The note with it: 10 µM unless noted.
The next experiment has as its system UO-31 renal. As to conditions: 10 µM unless noted.
Another experiment deals with TK-10 renal. The note with it: 10 µM unless noted.
The test system of a further experiment is ACHN renal. The note with it: 10 µM unless noted.
In the next experiment the test system is A498 renal. As to conditions: 10 µM unless noted.
A further experiment relates to CCRF-CEM leukemia. The note with it: 10 µM unless noted.
In another experiment the test system is MOLT-4 leukemia. As to conditions: 10 µM unless noted.
A further experiment has as its system SR leukemia. The note with it: 10 µM unless noted.
The test system of a further experiment is CAKI-1 renal. As to conditions: 10 µM unless noted.
The test system of another experiment is EKVX NSCLC. The note with it: 10 µM unless noted.

In the case of `COc1ccc(C(O)(CCC(C)C)C(CN2CCOCC2)c2ccc(Cl)cc2)cc1` (stereo not given), the growth in the experiment with HT29 colon was 9% (active); with SNB-75 CNS it was 74.4%; with SNB-19 CNS it was 83.6%; with U251 CNS it was 66.1%; with PC-3 prostate, 53.8%; in the experiment with SK-MEL-5 melanoma, 65.5%. For the same molecule, the growth with UACC-62 melanoma is 60.9%; in the experiment on LOX IMVI melanoma it was 52.2%; in the experiment on SK-MEL-28 melanoma it was 54.1%; in the experiment on SK-MEL-2 melanoma it was 2.58% (active); in the experiment on SN12C renal, 70.6%; with UO-31 renal, 62.8%. In addition, the growth was 86% with TK-10 renal; 57.4% in the experiment on ACHN renal; 110% with A498 renal; 34.2% in the experiment with CCRF-CEM leukemia; 34.2% in the experiment with MOLT-4 leukemia; 10.7% in the experiment on SR leukemia.

For `CCCCCCC(O)(c1ccc(F)cc1)C(CN1CCOCC1)c1ccccc1` (stereo not given), the growth in the experiment with HT29 colon is 33.1%; in the experiment on SNB-75 CNS, 32.8%; with SNB-19 CNS, 42%; in the experiment on U251 CNS, 28%; in the experiment on PC-3 prostate it was 15.4%; in the experiment on SK-MEL-5 melanoma, 52.8%. The growth is 22.6% in the experiment on UACC-62 melanoma; 29.5% with LOX IMVI melanoma; 68.1% with SK-MEL-28 melanoma; 36.4% in the experiment with SK-MEL-2 melanoma; 35.3% with SN12C renal; 19.4% with UO-31 renal. For the same molecule, the growth in the experiment with TK-10 renal is 34.2%; in the experiment on ACHN renal, 23.7%; with CAKI-1 renal, 33.1%; in the experiment with A498 renal, 50%; in the experiment on CCRF-CEM leukemia, 18.1%; with SR leukemia it was 23.2%.

For the molecule `CC(C)CCNCC(O)Cn1c2ccccc2c2ccccc21` (stereo not given), the growth was -12.7% (active) in the experiment with HT29 colon; -3.3% (active) in the experiment with SNB-75 CNS; 24.4% in the experiment on SNB-19 CNS; 14.4% in the experiment with U251 CNS; 20.2% with PC-3 prostate; -20.6% (active) in the experiment with SK-MEL-5 melanoma. The growth with UACC-62 melanoma is 14.1%; in the experiment with LOX IMVI melanoma, 1.91% (active); in the experiment on SK-MEL-28 melanoma, 14.9%; with SK-MEL-2 melanoma, 13.7%; with SN12C renal, 19.4%; with UO-31 renal, -14.4% (active). Besides, the growth with TK-10 renal is 33.1%; with CAKI-1 renal, -0.189% (active); in the experiment with A498 renal, 3.02% (active); in the experiment with CCRF-CEM leukemia, 13%; with MOLT-4 leukemia, 2.44% (active); with SR leukemia, 3.35% (active).

Turning to `CS(=O)(=O)Nc1ccc(C(=O)NC(C(=O)NO)c2ccc(-c3cccc(F)c3)cc2)cc1` (stereo not given), the growth with HT29 colon is 53.2%; in the experiment with SNB-75 CNS, 24.8%; with SNB-19 CNS, 45.2%; in the experiment with U251 CNS, 94.1%; with PC-3 prostate, 86.9%; in the experiment on SK-MEL-5 melanoma, 48%. In addition, the growth in the experiment on UACC-62 melanoma is 79%; in the experiment on LOX IMVI melanoma, 44.8%; with SK-MEL-28 melanoma it was 91.8%; in the experiment on EKVX NSCLC it was 97.4%; in the experiment with SN12C renal, 75.3%; with UO-31 renal it was 19.3%. Besides, the growth in the experiment on TK-10 renal is 30.3%; with ACHN renal, 58.7%; in the experiment with CAKI-1 renal it was 49.9%; in the experiment on A498 renal, 95.6%; in the experiment with CCRF-CEM leukemia, 95.1%; with MOLT-4 leukemia, 103%. Further, the growth in the experiment on SR leukemia is 78.8%.

Take `COc1ccc(-c2nc(N3CCN(C(=O)C4CCCCC4)CC3)c3c4c(sc3n2)CCCC4)cc1`: the growth was -49.9% (active) with HT29 colon; -66.3% (active) in the experiment with SNB-75 CNS; 69.8% in the experiment on SNB-19 CNS; -78.6% (active) in the experiment with U251 CNS; -28.7% (active) with PC-3 prostate; 36.5% in the experiment on SK-MEL-5 melanoma. Further, the growth in the experiment with UACC-62 melanoma was 44.1%; in the experiment on LOX IMVI melanoma, 5.28% (active); in the experiment on SK-MEL-28 melanoma, -24.2% (active); in the experiment with SK-MEL-2 melanoma it was 24.7%; in the experiment with SN12C renal, 77.2%; with UO-31 renal, -7.01% (active). For the same molecule, the growth in the experiment with TK-10 renal was -40.1% (active); in the experiment on ACHN renal it was 33.5%; with CAKI-1 renal it was -12.1% (active); in the experiment on A498 renal, 57.1%; in the experiment with CCRF-CEM leukemia, 5.79% (active); in the experiment on SR leukemia, -33.2% (active).

Take `CCCCCCn1c(=N)n(CC(O)COc2cccc(C)c2)c2ccccc21` (stereo not given): the growth with HT29 colon is -46.2% (active); in the experiment on SNB-75 CNS, -92.1% (active); in the experiment with SNB-19 CNS, 12.6%; with U251 CNS, -75.7% (active); in the experiment with PC-3 prostate it was -11% (active); in the experiment with SK-MEL-5 melanoma, -98.7% (active). The growth in the experiment on UACC-62 melanoma is -72.4% (active); with LOX IMVI melanoma it was -86.3% (active); in the experiment with SK-MEL-28 melanoma it was -92.3% (active); with SK-MEL-2 melanoma, -79.7% (active); with SN12C renal it was 28.6%; in the experiment on UO-31 renal, -96.1% (active). Moreover, the growth was -86.4% (active) in the experiment with TK-10 renal; -52.9% (active) with ACHN renal; -13% (active) with A498 renal; 1.25% (active) with CCRF-CEM leukemia; -3.39% (active) with MOLT-4 leukemia; -28.5% (active) with SR leukemia.

With `Cn1c(=O)n(C)c2cc(CNCCNc3ccnc4cc(Cl)ccc34)ccc21`, the growth in the experiment with HT29 colon is 6.95% (active); in the experiment with SNB-75 CNS it was 69.6%; in the experiment with SNB-19 CNS, 89%; in the experiment on U251 CNS, 51.5%; in the experiment on PC-3 prostate, 64.2%; with SK-MEL-5 melanoma, 72.3%. Moreover, the growth was -46.8% (active) with UACC-62 melanoma; 9.85% (active) in the experiment on LOX IMVI melanoma; -36.1% (active) with SK-MEL-28 melanoma; 65.7% with SK-MEL-2 melanoma; 63.3% in the experiment with SN12C renal; 36.9% in the experiment with UO-31 renal. Moreover, the growth in the experiment on TK-10 renal was 62.3%; in the experiment with CAKI-1 renal, 66.2%; with A498 renal, 72.3%; in the experiment with CCRF-CEM leukemia it was 58.5%; with MOLT-4 leukemia it was 61.1%; with SR leukemia it was 3.33% (active).

Regarding `O=c1oc2ccc(-c3ccc(F)cc3F)cc2c(=O)n1-c1cccc(C(F)(F)F)c1`, the growth with HT29 colon was 31.3%; with SNB-75 CNS, -7.33% (active); in the experiment with SNB-19 CNS it was 14.4%; with U251 CNS it was 4.94% (active); in the experiment on PC-3 prostate, 3.58% (active); in the experiment on SK-MEL-5 melanoma, -76.4% (active). The growth with UACC-62 melanoma is 7.26% (active); with LOX IMVI melanoma, 25.7%; with SK-MEL-28 melanoma, 25%; in the experiment with EKVX NSCLC, 13.5%; in the experiment on SN12C renal it was 4.72% (active); in the experiment on UO-31 renal it was 1.41% (active). Further, the growth in the experiment with TK-10 renal was 11.6%; in the experiment on ACHN renal, 6.31% (active); with CAKI-1 renal, -12.6% (active); with A498 renal, -42.6% (active); in the experiment with CCRF-CEM leukemia, 10.4%; with MOLT-4 leukemia it was 1.99% (active).
